According to PubChem BioAssay (EPA / NIEHS):
Calls of active or inactive are those of the source. The calls were made as follows: active = hit-call score of the fitted dose curve at least 0.9, where 1 is the maximum; inactive = score below 0.9.

Key:
[1] = ATG_CRE_CIS: Attagene CIS-FACTORIAL HepG2 Assay for human cAMP Responsive Element (CRE) binding protein 3 (AID 2282926); details: HepG2 CRE cis-reporter, Attagene multiplexed mRNA; actives raise or lower the signal
Outline: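 Human liver HepG2, transient MRTU transfection, 24 h compound exposure. Total RNA → oligo(dT) RT → PCR → 6-FAM primer extension → HpaI cut → CE. Activity called both directions vs DMSO.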

[2] = target: CCAAT/enhancer-binding protein beta (Homo sapiens) (UniProt P17676); experiment: ATG_C_EBP_CIS: Attagene CIS-FACTORIAL HepG2 Assay for human CCAAT/Enhancer Binding Protein (C/EBP) beta (AID 2282927); details: HepG2 Attagene cis-factorial transcription factor reporter; actives raise or lower the signal
Sequence of CCAAT/enhancer-binding protein beta (Homo sapiens) (P17676 whole entry, looked up): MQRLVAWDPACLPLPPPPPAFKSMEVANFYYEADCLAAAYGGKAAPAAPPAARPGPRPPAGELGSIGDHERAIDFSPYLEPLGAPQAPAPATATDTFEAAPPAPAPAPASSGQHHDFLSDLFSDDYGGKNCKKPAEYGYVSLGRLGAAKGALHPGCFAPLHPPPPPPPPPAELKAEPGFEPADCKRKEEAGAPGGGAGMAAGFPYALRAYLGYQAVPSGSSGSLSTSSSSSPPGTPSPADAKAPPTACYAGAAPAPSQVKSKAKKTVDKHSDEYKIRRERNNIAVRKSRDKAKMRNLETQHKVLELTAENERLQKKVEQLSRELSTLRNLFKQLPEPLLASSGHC
Outline: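 HepG2 transiently transfected with multiplexed reporter units under cis-regulatory promoters reporting endogenous C/EBPb activity. After 24 h exposure, reporter mRNA assayed by RT-PCR, fluorescent labelling, HpaI digestion and capillary electrophoresis; bidirectional fitting versus DMSO.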

[3] = ATG_CMV_CIS: Attagene CIS-FACTORIAL HepG2 Assay for human CMV (Internal Marker) (AID 2282928); details: HepG2 CMV promoter reporter, transcription factor profiling; actives raise or lower the signal;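 also: endpoint acts as a background internal control marker rather than a target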
Outline: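 CMV internal-marker background readout in transiently transfected HepG2 cells bearing cis-regulated reporter units. Reporter mRNA is measured 24 h after dosing by RT-PCR and capillary electrophoresis, with bidirectional fitting against DMSO.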

[4] = ATG_DR4_LXR_CIS: Attagene CIS-FACTORIAL HepG2 Assay for human Liver X Receptor (LXR), DR4 submotif (AID 2282929); details: HepG2 Attagene DR4 cis-reporter, mRNA transcription; actives raise or lower the signal
Outline: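 The endpoint is DR4-element-driven reporter transcripts after 24 h chemical exposure of transfected HepG2 cells. These were measured via RT-PCR and capillary electrophoresis, and gain or loss of signal was fitted relative to DMSO controls.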

[5] = target: Aryl hydrocarbon receptor (Homo sapiens) (UniProt P35869); experiment: ATG_Ahr_CIS: Attagene CIS-FACTORIAL HepG2 Assay for human Aryl Hydrocarbon Receptor (Ahr) (AID 2282930); details: HepG2 AhR cis-factorial reporter transcription; actives raise or lower the signal
Sequence of Aryl hydrocarbon receptor (Homo sapiens) (P35869 whole entry, looked up): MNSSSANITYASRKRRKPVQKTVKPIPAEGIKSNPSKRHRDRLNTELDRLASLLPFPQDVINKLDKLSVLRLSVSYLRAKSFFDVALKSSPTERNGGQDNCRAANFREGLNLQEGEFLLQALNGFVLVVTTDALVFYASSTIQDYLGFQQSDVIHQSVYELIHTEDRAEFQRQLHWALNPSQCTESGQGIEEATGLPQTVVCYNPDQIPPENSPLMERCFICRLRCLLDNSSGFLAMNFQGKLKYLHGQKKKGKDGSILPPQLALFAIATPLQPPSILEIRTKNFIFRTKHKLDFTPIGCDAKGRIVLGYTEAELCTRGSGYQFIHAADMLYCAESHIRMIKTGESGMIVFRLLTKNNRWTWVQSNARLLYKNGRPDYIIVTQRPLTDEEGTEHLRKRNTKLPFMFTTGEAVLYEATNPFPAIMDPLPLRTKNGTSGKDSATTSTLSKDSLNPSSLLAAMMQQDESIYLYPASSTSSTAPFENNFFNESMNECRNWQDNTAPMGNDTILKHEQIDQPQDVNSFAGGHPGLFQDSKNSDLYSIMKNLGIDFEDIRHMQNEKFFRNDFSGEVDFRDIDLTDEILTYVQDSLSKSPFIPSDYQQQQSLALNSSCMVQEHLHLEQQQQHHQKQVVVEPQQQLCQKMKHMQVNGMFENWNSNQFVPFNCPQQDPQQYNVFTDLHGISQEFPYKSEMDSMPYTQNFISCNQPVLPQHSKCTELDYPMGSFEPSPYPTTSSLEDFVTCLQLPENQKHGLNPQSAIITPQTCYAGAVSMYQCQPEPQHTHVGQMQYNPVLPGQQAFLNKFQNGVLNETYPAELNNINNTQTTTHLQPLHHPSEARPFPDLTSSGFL
Outline: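 HepG2 cells transiently transfected with cis-element-driven multiplexed reporter units; endogenous AhR activity read as reporter mRNA 24 h after dosing, via RT-PCR, 6-FAM labelling, HpaI digestion and capillary electrophoresis. Bidirectional fit relative to DMSO.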

[6] = ATG_AP_1_CIS: Attagene CIS-FACTORIAL HepG2 Assay for human Activator Protein 1 (AP-1) (AID 2282931); details: HepG2 Attagene cis-factorial AP-1 reporter mRNA; actives raise or lower the signal
Outline: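 Readout is reporter transcript level from endogenous transcription factor activity, quantified by RT-PCR with fluorescent primer extension and capillary electrophoresis. Transiently transfected HepG2 cells, 24 h exposure. Curves fitted both directions versus DMSO.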

[7] = ATG_AP_2_CIS: Attagene CIS-FACTORIAL HepG2 Assay for human Activator Protein 2 (AP-2) (AID 2282932); details: HepG2 AP-2 cis-reporter, Attagene transcription factor profiling; actives raise or lower the signal
Outline: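 Multiplexed mRNA reporter assay in HepG2: cis-regulated units report endogenous factor activity after 24 h treatment. Fluorescence from capillary electrophoresis of RT-PCR products gives the signal, with DMSO as baseline.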

[8] = ATG_BRE_CIS: Attagene CIS-FACTORIAL HepG2 Assay for human Bone Morphogenetic Protein (BMP) Response Element (BRE) (AID 2282933); details: HepG2 BMP response element reporter, Attagene transcription factor profiling; actives raise or lower the signal
Outline: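 A HepG2 multiplex reporter system measured inducible reporter mRNA 24 h post-dosing. Detection: RT-PCR, 6-FAM primer extension, HpaI digestion, capillary electrophoresis. Activity fitted bidirectionally relative to DMSO.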

[9] = ATG_E_Box_CIS: Attagene CIS-FACTORIAL HepG2 Assay for human Enhancer Box (E-box) (AID 2282936); details: HepG2 E-box cis-reporter transcription, actives raise or lower the signal
Outline: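 First, HepG2 cells receive multiple cis-regulated reporter constructs by transient transfection. Next, chemicals are applied for 24 h. Finally, reporter mRNA is quantified via RT-PCR and capillary electrophoresis, with DMSO as baseline.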

[10] = ATG_M_61_CIS: Attagene CIS-FACTORIAL HepG2 Assay for M61 Transcription Factor (Internal Marker) (AID 2282937); details: HepG2 Attagene CIS-FACTORIAL M61 internal marker reporter; actives raise or lower the signal
Outline: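 Readout is reporter mRNA by RT-PCR, fluorescent primer extension and capillary electrophoresis, with gain or loss fitted relative to DMSO. Transfected HepG2 cells carrying endogenous-TF-driven cis reporters were exposed to chemicals for 24 hours.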

[11] = ATG_EGR_CIS: Attagene CIS-FACTORIAL HepG2 Assay for human Early Growth Response 1 (EGR1) (AID 2282938); details: HepG2 Attagene CIS-FACTORIAL EGR reporter mRNA; actives raise or lower the signal
Outline: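 After 24 h compound exposure, RNA from reporter-transfected HepG2 cells was reverse-transcribed, PCR-amplified, fluorescently labelled and resolved by capillary electrophoresis. EGR1 reporter transcript changes, up or down, were fitted against DMSO, reflecting endogenous transcription-factor activity.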

[12] = ATG_M_19_CIS: Attagene CIS-FACTORIAL HepG2 Assay for M19 Transcription Factor (Internal Marker) (AID 2282939); details: HepG2 Attagene CIS-FACTORIAL M19 internal marker reporter; actives raise or lower the signal
Outline: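 Chemical-treated HepG2 (24 h) with MRTU constructs; reporter transcripts detected by fluorescent RT-PCR fragment analysis on capillary electrophoresis. Internal background marker, DMSO as baseline.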

[13] = ATG_Ets_CIS: Attagene CIS-FACTORIAL HepG2 Assay for human Erythroblast Transformation Specific (ETS) (AID 2282941); details: HepG2 ETS cis-reporter transcription, actives raise or lower the signal
Outline: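 HepG2 cells transfected with multiple cis-regulated reporter units measuring endogenous ETS-driven transcription, 24 h after dosing. Reporter mRNA quantified by RT-PCR with capillary electrophoresis; bidirectional fit relative to DMSO.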

[14] = target: Hepatocyte nuclear factor 3-beta (Homo sapiens) (UniProt Q9Y261); experiment: ATG_FoxA2_CIS: Attagene CIS-FACTORIAL HepG2 Assay for human Forkhead box A2 (FOXA2) (AID 2282942); details: HepG2 cis-reporter transcription factor activity, 24 h; actives raise or lower the signal
Sequence of Hepatocyte nuclear factor 3-beta (Homo sapiens) (Q9Y261 whole entry, looked up): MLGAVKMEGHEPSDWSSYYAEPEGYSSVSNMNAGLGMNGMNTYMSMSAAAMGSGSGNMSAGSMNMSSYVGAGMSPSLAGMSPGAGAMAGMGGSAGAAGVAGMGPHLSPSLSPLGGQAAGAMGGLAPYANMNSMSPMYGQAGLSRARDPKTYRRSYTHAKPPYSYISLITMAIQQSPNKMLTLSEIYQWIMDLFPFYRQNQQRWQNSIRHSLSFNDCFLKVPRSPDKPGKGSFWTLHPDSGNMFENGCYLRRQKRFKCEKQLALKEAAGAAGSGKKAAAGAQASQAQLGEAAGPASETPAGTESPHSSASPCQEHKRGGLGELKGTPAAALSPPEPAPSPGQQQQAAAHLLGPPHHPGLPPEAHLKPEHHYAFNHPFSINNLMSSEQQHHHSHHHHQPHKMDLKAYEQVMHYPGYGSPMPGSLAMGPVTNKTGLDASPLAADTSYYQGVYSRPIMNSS
Outline: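 Endogenous transcription factor activity is captured via cis-element-driven reporter transcripts in transfected HepG2. Total RNA taken at 24 h post-dosing; labelled RT-PCR products resolved by capillary electrophoresis. Gain or loss fitted versus DMSO.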

[15] = ATG_FoxO_CIS: Attagene CIS-FACTORIAL HepG2 Assay for human Forkhead box O (FoxO) (AID 2282943); details: HepG2 Attagene cis-reporter, FoxO element, mRNA; actives raise or lower the signal
Outline: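 HepG2 cells transiently transfected with cis-element-driven reporter units report endogenous FoxO activity. After 24 h chemical exposure, reporter mRNA quantified by RT-PCR, fluorescent labeling, HpaI digestion and capillary electrophoresis; bidirectional fit versus DMSO.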

[16] = ATG_GATA_CIS: Attagene CIS-FACTORIAL HepG2 Assay for human GATA Binding Protein (AID 2282944); details: HepG2 GATA cis-element reporter, Attagene multiplex mRNA; actives raise or lower the signal
Outline: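 Transfected cis-reporter HepG2 cells were treated with chemicals for 24 hours. Total RNA was then converted to cDNA, amplified with reporter-specific primers and analysed by fluorescent capillary electrophoresis, using DMSO-treated wells as baseline.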

[17] = ATG_GLI_CIS: Attagene CIS-FACTORIAL HepG2 Assay for human Zinc Finger Protein GLI1 (AID 2282945); details: HepG2, Attagene cis-factorial reporter mRNA, GLI element; actives raise or lower the signal
Outline: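 Transiently transfected HepG2 cells report endogenous transcription factor activity via cis-element-driven reporter units. After 24 h compound exposure, reporter mRNA was measured by RT-PCR with capillary electrophoresis; bidirectional fitting against DMSO baseline.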

[18] = target: Transcription factor E2F1 (Homo sapiens) (UniProt Q01094); experiment: ATG_E2F_CIS: Attagene CIS-FACTORIAL HepG2 Assay for human E2F Transcription Factor 1 (AID 2282935); details: HepG2 Attagene cis-reporter, E2F reporter RNA transcripts; actives raise or lower the signal
Sequence of Transcription factor E2F1 (Homo sapiens) (Q01094 whole entry, looked up): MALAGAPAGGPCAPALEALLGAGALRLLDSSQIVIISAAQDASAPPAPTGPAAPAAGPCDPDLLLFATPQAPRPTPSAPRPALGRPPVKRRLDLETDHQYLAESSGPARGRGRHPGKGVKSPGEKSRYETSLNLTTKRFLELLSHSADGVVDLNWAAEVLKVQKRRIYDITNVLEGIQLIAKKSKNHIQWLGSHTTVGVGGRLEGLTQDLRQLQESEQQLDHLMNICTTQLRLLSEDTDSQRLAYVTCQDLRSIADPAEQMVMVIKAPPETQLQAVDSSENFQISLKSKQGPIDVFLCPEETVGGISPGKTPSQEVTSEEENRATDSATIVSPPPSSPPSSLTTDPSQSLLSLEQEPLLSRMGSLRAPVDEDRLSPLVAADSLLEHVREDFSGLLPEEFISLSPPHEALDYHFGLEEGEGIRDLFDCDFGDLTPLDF
Outline: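 Measures reporter transcript levels via RT-PCR with capillary electrophoresis detection in HepG2 cells harboring cis-regulated reporter units; 24 h post-dose; bidirectional curve fitting with DMSO as baseline.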

[19] = ATG_ERE_CIS: Attagene CIS-FACTORIAL HepG2 Assay for Estrogen Response Element (ERE) (AID 2282940); details: HepG2 ERE cis-reporter, Attagene RNA transcript; actives raise or lower the signal
Outline: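 Human liver cells (HepG2) bearing transiently transfected, promoter-regulated reporter units were exposed 24 h. Reporter mRNA induction was detected by capillary electrophoresis of labelled RT-PCR products and fitted bidirectionally to DMSO.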

Measured: AC50

CC(=O)Nc1ccccc1O
active: [5] 20.7 µM
not listed: [18] | [19]
inactive: all other assays above

N#Cc1ccc(CC(=NNC(=O)Nc2ccc(OC(F)(F)F)cc2)c2cccc(C(F)(F)F)c2)cc1
active: [5] 53.1 µM
not listed: [11] | [15]
inactive: all other assays above

CC(C#N)(CCC(=O)O)N=NC(C)(C#N)CCC(=O)O (configuration not stated)
not listed: [12] | [14] | [17] | [19]
inactive: all other assays above

Cc1c(Cl)c(=O)oc2cc(O)ccc12
active: [2] 129 µM | [3] 63 µM
not listed: [11] | [19]
inactive: all other assays above

C=C(C)C(=O)NCCCN(C)C
not listed: [15] | [16] | [18] | [19]
inactive: all other assays above

CC1=CC(=O)NS(=O)(=O)O1
not listed: [12] | [19]
inactive: all other assays above

OCCOCCOCCOCCO
active: [5] 40.5 µM
not listed: [11]
inactive: all other assays above

C=CC(=O)OCC(O)COc1ccccc1 (configuration not stated)
active: [4] 32 µM | [7] 26.8 µM | [8] 82.8 µM | [9] 38.8 µM | [11] 64.3 µM
not listed: [15] | [18]
inactive: all other assays above

O=C1O[C@@H]2[C@@H](O)[C@H](O)O[C@@H]2[C@H]1O
not listed: [11] | [14] | [17]
inactive: all other assays above

C=C(C)[C@@H]1CC[C@@H](C)C[C@@H]1O
not listed: [12] | [19]
inactive: all other assays above

COc1cc(C)cc(O)c1
not listed: [12] | [19]
inactive: all other assays above

CNC(=O)Oc1ccc2c(c1)[C@]1(C)CCN(C)[C@@H]1N2C
not listed: [18]
inactive: all other assays above

CC(C)(C)NC(N)=O
not listed: [18]
inactive: all other assays above

CC(C)=CCO
not listed: [11] | [18]
inactive: all other assays above

CC(=O)[O][Al][O]C(C)=O
not listed: [18]
inactive: all other assays above

OCC(CO)(CO)COCC(CO)(CO)CO
not listed: [7]
inactive: all other assays above
